Test results published in PubChem BioAssay (NCATS).
Records with an inconclusive call do not appear. Activity calls are given as the source filed them. Calls come from the whole dose curve; as a rule, active = well fitted curve in the direction sought with a large enough effect; inconclusive = small, poorly fitted or top-dose-only effect, or another doubt; inactive = no such curve, though single readings can be large; an effect the other way counts as inactive or inconclusive.

What was measured:
[1] = qHTS of pediatric cancer cell lines to identify multiple opportunities for drug repurposing: Primary screen for BT-37 cells (AID 1347094); note: potency is the fitted concentration of half-maximal effect;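 for activity change, negative = cytotoxic: series mostly up to about 57 µM; plate controls were DMSO for no effect and bortezomib for full effect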
In short: (§1)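 Primary screen of approved and investigational compounds on cells in growth media at 37 degrees C, 5% CO2. MIPE set at 11-point and NPC set at 8-point dilutions; viability scored by ATP-based luminescence at 48 hours.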

[2] = qHTS of pediatric cancer cell lines to identify multiple opportunities for drug repurposing: Primary screen for NB-EBc1 cells (AID 1347095); note: potency is the fitted concentration of half-maximal effect;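 for activity change, negative = cytotoxic: plate controls were DMSO neutral control for no effect and bortezomib for full effect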
In short: as §1

[3] = qHTS of pediatric cancer cell lines to identify multiple opportunities for drug repurposing: Primary screen for Saos-2 cells (AID 1347097); note: nearly all actives have a fitted effect of over 40% in size; note: potency is the fitted concentration of half-maximal effect; for activity change, negative = cytotoxic: % is set by controls: 0 for no effect and ±100 for the full control effect
In short: as §1

[4] = qHTS of pediatric cancer cell lines to identify multiple opportunities for drug repurposing: Primary screen for SK-N-SH cells (AID 1347098); note: nearly all actives have a fitted effect of over 65% in size; note: potency is the fitted concentration of half-maximal effect;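 for activity change, negative = cytotoxic: DMSO served as neutral control and bortezomib at 2.3 µM as positive control; % is set by controls: 0 for no effect and ±100 for the full control effect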
In short: (§2)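 Cells (500-1,000/well) rested 5 h, then received compounds for 48 h; metabolically active cells were measured by CellTiter-Glo luminescence. Final concentrations spanned up to 46 µM (MIPE, 11-point) or 0.59 nM-46 µM (NPC, 8-point) in primary screens, 11-point in follow-ups.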

[5] = qHTS of pediatric cancer cell lines to identify multiple opportunities for drug repurposing: Primary screen for LAN-5 cells (AID 1347100); note: potency is the fitted concentration of half-maximal effect;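 for activity change, negative = cytotoxic: plate controls were DMSO neutral control for no effect and bortezomib positive control for full effect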
In short: (§3)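 Viability after 48 h compound treatment at 37C, 500-1,000 cells/well, read as ATP luminescence with CellTiter-Glo. Primary screens used 11-point (MIPE, 0.78 nM-46 µM) or 8-point (NPC, 0.59 nM-46 µM) final concentrations; follow-up screens used 11-point dilutions.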

[6] = qHTS of pediatric cancer cell lines to identify multiple opportunities for drug repurposing: Primary screen for BT-12 cells (AID 1347101); note: nearly all actives have a fitted effect of over 25% in size; note: potency is the fitted concentration of half-maximal effect;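 for activity change, negative = cytotoxic: plate controls were DMSO for no effect and bortezomib positive control for full effect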
In short: as §2

[7] = qHTS of pediatric cancer cell lines to identify multiple opportunities for drug repurposing: Primary screen for Rh18 cells (AID 1347102); note: nearly all actives have a fitted effect of over 65% in size; note: potency is the fitted concentration of half-maximal effect; for activity change, negative = cytotoxic: % is set by controls: 0 for no effect and ±100 for the full control effect
In short: as §3

[8] = qHTS of pediatric cancer cell lines to identify multiple opportunities for drug repurposing: Primary screen for RD cells (AID 1347104); note: nearly all actives have a fitted effect of over 55% in size; note: potency is the fitted concentration of half-maximal effect;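 for activity change, negative = cytotoxic: plate controls were DMSO for no effect and bortezomib for full effect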
In short: as §1

[9] = qHTS of pediatric cancer cell lines to identify multiple opportunities for drug repurposing: Primary screen for MG 63 (6-TG R) cells (AID 1347105); note: nearly all actives have a fitted effect of over 50% in size; note: potency is the fitted concentration of half-maximal effect
In short: as §1

[10] = qHTS of pediatric cancer cell lines to identify multiple opportunities for drug repurposing: Primary screen for Rh41 cells (AID 1347108); note: nearly all actives have a fitted effect of over 70% in size; note: potency is the fitted concentration of half-maximal effect
In short: as §1

[11] = qHTS of pediatric cancer cell lines to identify multiple opportunities for drug repurposing: Confirmatory screen for NB1643 cells (AID 1347109); note: potency is the fitted concentration of half-maximal effect; nearly all actives have a fitted effect of over 45% in size
In short: as §3

[12] = qHTS of pediatric cancer cell lines to identify multiple opportunities for drug repurposing: Confirmatory screen for SK-N-MC cells (AID 1347111);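 note: potency is the fitted concentration of half-maximal effect; cells exposed to compound for 48 h before the readout; nearly all actives have a fitted effect of over 70% in size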
In short: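 SK-N-MC cells at 500-1,000 cells/well in growth media were pre-incubated 5 h, then exposed to compounds at 11-point dilutions for 48 h at 37 degrees C, 5% CO2. Viability was read as CellTiter-Glo luminescence.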

[13] = qHTS of pediatric cancer cell lines to identify multiple opportunities for drug repurposing: Confirmatory screen for LAN-5 cells (AID 1347113); note: potency is the fitted concentration of half-maximal effect; nearly all actives have a fitted effect of over 65% in size
In short: as §3

[14] = qHTS of pediatric cancer cell lines to identify multiple opportunities for drug repurposing: Primary screen for NB1643 cells (AID 1347099); note: nearly all actives have a fitted effect of over 50% in size; note: potency is the fitted concentration of half-maximal effect;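 for activity change, negative = cytotoxic: plate controls were DMSO neutral control for no effect and bortezomib positive control for full effect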
In short: as §1

[15] = qHTS of pediatric cancer cell lines to identify multiple opportunities for drug repurposing: Primary screen for OHS-50 cells (AID 1347103); note: nearly all actives have a fitted effect of over 40% in size; note: potency is the fitted concentration of half-maximal effect;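 for activity change, negative = cytotoxic: plate controls were DMSO neutral control for no effect and bortezomib positive control for full effect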
In short: as §2

[16] = qHTS of pediatric cancer cell lines to identify multiple opportunities for drug repurposing: Primary screen for control Hh wild type fibroblast cells (AID 1347106); note: nearly all actives have a fitted effect of over 55% in size; note: potency is the fitted concentration of half-maximal effect;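 for activity change, negative = cytotoxic: series mostly up to about 46 µM; % is set by controls: 0 for no effect and ±100 for the full control effect; a drop in luminescence marks cytotoxicity and a rise apparent proliferation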
In short: as §3

[17] = qHTS of pediatric cancer cell lines to identify multiple opportunities for drug repurposing: Primary screen for Rh30 cells (AID 1347107); note: nearly all actives have a fitted effect of over 75% in size; for activity change, negative = cytotoxic: series mostly up to about 46 µM; % is set by controls: 0 for no effect and ±100 for the full control effect
In short: as §3

[18] = qHTS of pediatric cancer cell lines to identify multiple opportunities for drug repurposing: Confirmatory screen for A673 cells (AID 1347110); note: potency is the fitted concentration of half-maximal effect; nearly all actives have a fitted effect of over 65% in size
In short: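 Cells plated at 500-1,000/well were treated five hours later with multi-point dilutions up to 46 µM final. After two days, CellTiter-Glo was added and luminescence read.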

[19] = qHTS of pediatric cancer cell lines to identify multiple opportunities for drug repurposing: Primary screen for U-2 OS cells (AID 1347096);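 note: plate controls were DMSO wells for no effect and bortezomib positive control wells for full effect; nearly all actives have a fitted effect of over 50% in size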
In short: as §3

C[C@H](NCc1ccc2c(c1)nc(NC(=O)c1ccc(-c3cn[nH]c3)s1)n2CCc1ccccc1)C(C)(C)C
active: Potency [1] 1370 nM | Potency [2] 1870 nM | Potency [3] 1180 nM | Potency [4] 3040 nM | Potency [5] 833 nM | Potency [6] 2430 nM | Potency [7] 2960 nM | Potency [8] 3720 nM | Potency [9] 2960 nM | Potency [10] 2350 nM | Potency [11] 1040 nM | Potency [12] 928 nM | Potency [13] 1650 nM

CC(C)[C@H](CO)Nc1nc(Nc2cccc(Cl)c2)c2ncn(C(C)C)c2n1
inactive: Potency [16]
active: Potency [1] 21700 nM | Potency [2] 18700 nM | Potency [3] 9350 nM | Potency [4] 21500 nM | Potency [14] 2960 nM | Potency [5] 11800 nM | Potency [6] 21700 nM | Potency [15] 13700 nM | Potency [8] 18700 nM | Potency [9] 2960 nM | Potency [10] 11800 nM

C=CC(=O)Nc1cccc(Nc2nc(NC3CCC(N(C)C)CC3)nc3c2ncn3C(C)C)c1 (stereo not given)
inactive: Potency [17]
active: Potency [1] 96.8 nM | Potency [2] 166 nM | Potency [3] 833 nM | Potency [4] 136 nM | Potency [14] 33.2 nM | Potency [5] 14.8 nM | Potency [6] 38.5 nM | Potency [7] 418 nM | Potency [15] 38.5 nM | Potency [8] 83.3 nM | Potency [9] 469 nM | Potency [16] 2350 nM | Potency [10] 20.9 nM | Potency [11] 414 nM | Potency [18] 737 nM | Potency [12] 2610 nM | Potency [13] 827 nM

C[C@H]1COc2c(N3CCN(C)CC3)c(F)cc3c(=O)c(C(=O)O)cn1c23
inactive: Potency [1] | Potency [2] | Potency [3] | Potency [4] | Potency [14] | Potency [5] | Potency [6] | Potency [7] | Potency [15] | Potency [8] | Potency [9] | Potency [16] | Potency [17] | Potency [10]

C=CCNC1=C2C[C@@H](C)C[C@H](OC)[C@@H](O)[C@@H](C)C=C(C)[C@H](OC(N)=O)[C@@H](OC)C=CC=C(C)C(=O)NC(=CC1=O)C2=O
active: Potency [1] 193 nM | Potency [2] 1480 nM | Potency [3] 1660 nM | Potency [4] 2410 nM | Potency [5] 2090 nM | Potency [6] 19300 nM | Potency [7] 833 nM | Potency [15] 1220 nM | Potency [8] 235 nM | Potency [9] 23500 nM | Potency [17] 13200 nM | Potency [10] 3720 nM | Potency [11] 1170 nM | Potency [12] 2330 nM | Potency [13] 4650 nM

COc1cccc2c1C(=O)c1c(O)c3c(c(O)c1C2=O)C[C@@](O)(C(=O)CO)C[C@H]3O[C@H]1C[C@H](N)[C@H](O)[C@H](C)O1
inactive: Potency [17]
active: Potency [1] 122 nM | Potency [2] 46.9 nM | Potency [3] 1320 nM | Potency [4] 242 nM | Potency [14] 526 nM | Potency [6] 485 nM | Potency [7] 662 nM | Potency [15] 611 nM | Potency [8] 833 nM | Potency [10] 743 nM | Potency [11] 522 nM | Potency [18] 928 nM | Potency [12] 414 nM | Potency [13] 369 nM

c1cncc(CN2CCC(n3ncc4c(N5CCOCC5)nc(-c5ccc6[nH]ccc6c5)nc43)CC2)c1
inactive: Potency [19]
active: Potency [1] 7690 nM | Potency [2] 4690 nM | Potency [4] 19200 nM | Potency [14] 6620 nM | Potency [6] 13700 nM | Potency [7] 5900 nM | Potency [15] 2170 nM | Potency [8] 6620 nM | Potency [9] 14800 nM | Potency [10] 3320 nM

CC(C)(C)[C@H](NC(=O)c1ccc(N)c(Cl)c1)C(=O)N1CCC[C@@H]1C(=O)N[C@H](C#N)CC(=O)O
active: Potency [14] 1050 nM
inactive: activity change, negative = cytotoxic [1] -11.4% [at 6.03 µM] | activity change, negative = cytotoxic [2] 14.9% [at 4.84 µM] | activity change, negative = cytotoxic [19] 9.94% [at 4.84 µM] | activity change, negative = cytotoxic [5] 8.05% [at 4.84 µM] | activity change, negative = cytotoxic [6] 15.5% [at 6.03 µM] | activity change, negative = cytotoxic [7] 0.535% [at 4.84 µM] | activity change, negative = cytotoxic [15] -19.6% [at 6.18 µM] | activity change, negative = cytotoxic [9] -25.9% [at 4.84 µM] | activity change, negative = cytotoxic [16] -7.94% [at 4.84 µM] | activity change, negative = cytotoxic [17] 14.6% [at 4.84 µM]

CCOC(=O)N1CCN([N+]([O-])=NOc2ccc([N+](=O)[O-])cc2[N+](=O)[O-])CC1
inactive: Potency [16] | Potency [17]
active: Potency [1] 15300 nM | Potency [2] 5260 nM | Potency [3] 18700 nM | Potency [4] 27100 nM | Potency [5] 11800 nM | Potency [15] 13700 nM | Potency [8] 18700 nM | Potency [9] 18700 nM | Potency [10] 4180 nM

CC(Oc1ccc(O)cc1)(P(=O)(O)O)P(=O)(O)O
inactive: Potency [1] | Potency [2] | Potency [3] | Potency [4] | Potency [14] | Potency [5] | Potency [6] | Potency [7] | Potency [15] | Potency [8] | Potency [9] | Potency [16] | Potency [17] | Potency [10]

O=C(O)CCCCC(CCSCc1ccccc1)SCc1ccccc1 (stereo not given)
inactive: Potency [1] | Potency [2] | Potency [19] | Potency [6] | Potency [16]
active: Potency [8] 33200 nM
